HIF-2a inh = inhibitors of HIF-2a | 786-0 RCC cells HIF-2a reporter, luciferase luminescence, overnight | inhibition, % at 18.8 µM | 360,000 tested, 0.72% active | AID 624352;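 active = inhibition of the luminescence signal of 40% or more relative to plate controls, in a single-dose primary screen at 18.75 µM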
KKLEB cytotox = CF airway cell cytotoxicity counter-screen. 360,000 tested, 0.36% active. activity change (cytotoxicity), % at 5 µM. KKLEB CF airway cells viability, ATPlite luminescence, overnight; active compounds read low; cells stimulated with P. aeruginosa culture filtrate;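 active = corrected activity change at or below -50% at 5 µM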
Peg3 prom inh = reduces Peg3 promoter-driven luciferase expression in HeLa. HeLa PEG-Prom luciferase reporter, luminescence, overnight. inhibition, % at 20 µM. 360,000 tested, 1.7% active;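 active = inhibition of at least 50% at 20 µM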
CF NFkB block = inhibitors of cystic fibrosis induced NF-kB. KKLEB NF-kB-GFP reporter, PAF-induced, GFP fluorescence overnight. inhibition, % at 5 µM. 360,000 tested, 0.86% active;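 active = at least 50% inhibition at 5 µM, scaled per plate between neutral and stimulator controls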;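 also: PAF is a Pseudomonas aeruginosa culture filtrate used as stimulus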
TROY NFkB inh = TROY signaling inhibition; inhibition, % at 10 µM; 360,000 tested, 0.98% active; Q293 LMP1-TROYcd NF-kB luciferase reporter, 4 h;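 active = compounds whose plate-normalised and pattern-corrected inhibition of the luciferase reporter signal at the single screening dose is 50% or more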
TWEAK Fn14 block = TWEAK-Fn14 signaling inhibition; TWEAK-stimulated Fn14 reporter cells, luciferase luminescence, 8 h; inhibition, % at 10 µM; 360,000 tested, 2% active; in the data active = inhibition above about 50%
CF NFkB conf = CF NF-kB inhibition confirmation, single concentration | shares compounds with CF NFkB block | KKLEB CF airway cells, PAF-induced NF-kB-GFP fluorescence, overnight | inhibition, % at 5 µM | 1,300 tested, 64% active | AID 602472; in the data active = inhibition above about 40%;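 also: stimulus PAF is a Pseudomonas aeruginosa filtrate and not platelet activating factor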
A number is an active result; . = inactive; / = no result given. Most compounds without a hit are left out; they make up all but 4% or so of the library.

SMILES	HIF-2a inh	KKLEB cytotox	Peg3 prom inh	CF NFkB block	TROY NFkB inh	TWEAK Fn14 block	CF NFkB conf
CNc1ccccc1C(=O)OC(C)C(=O)Nc1ccc(Cl)cn1 (stereo not given)	.	.	99.9	69.0	.	.	.
O=C(Nc1nnc(C2=COCCO2)o1)c1ccc([N+](=O)[O-])cc1	.	.	.	.	.	.	/
Cc1ccc(C)c(OCC(=O)Nc2cc(NC(=O)COc3cc(C)ccc3C)cc(C(=O)O)c2)c1	.	.	.	.	.	.	/
CN(CC(=O)Nc1cccc(F)c1)CC(=O)Nc1ccccc1Oc1ccccc1	.	.	.	.	.	.	/
COc1cccc(-c2cc(C(=O)NC3CCCCC3)no2)c1	.	.	.	.	.	.	/
O=C(COC(=O)c1c2c(nc3ccccc13)CCN(Cc1ccccc1)C2)Nc1c(F)cccc1F	.	.	50	75	.	.	76
CCC(CO)Oc1cc(NCc2ccc(Cl)cc2Cl)c2ncn(C(C)C)c2c1 (stereo not given)	.	.	.	60	.	.	45
O=C(O)c1cc2c(s1)-c1ccccc1CC2	.	.	.	.	.	.	/
Cc1ccccc1S(=O)(=O)Cc1ccc(C(=O)N2CC(C)CC(C)C2)o1 (stereo not given)	.	.	.	.	.	.	/
COc1ccc(C(CCNC(C)c2ccccc2)C(C)C)cc1 (stereo not given)	.	.	.	.	.	.	/
Cc1ccc(C(=O)c2cc([N+](=O)[O-])ccc2N2CCCCC2)c(C)c1	.	.	.	63	.	.	83
Cc1ccc(-c2cc(C(=O)N(C)Cc3cnn(C)c3C)c3cc(Br)ccc3n2)cc1	.	.	.	67	.	.	58
Cc1cc(Oc2ccccc2)nc(-c2ccccc2)n1	.	.	.	.	.	.	/
Cc1cccc(N(C(=O)CNC(=O)c2cccs2)C(C(=O)NC2CCCC2)c2ccncc2)c1 (stereo not given)	.	.	.	.	.	.	/
O=C(O)c1cc(-c2ccccc2Cl)n(-c2ccc(F)cc2)n1	.	.	.	.	.	.	/
Cc1ccc(S(=O)(=O)N2[C@@H](c3ccc(Cl)cc3)C(C(=O)OC(C)(C)C)=CC[C@H]2c2ccc(Cl)c(Cl)c2)cc1	.	.	.	.	.	.	/
O=C(COc1ccc(Cl)cc1)Nc1ncc([N+](=O)[O-])s1	.	.	.	57.0	.	79.2	75.3
CSc1ccc(CN2CCC(n3nccc3NC(=O)c3ccccc3C)CC2)cc1	.	.	.	.	.	.	/
CC(C)C[C@@H](CN1CCCC1CN1C(=S)NC[C@@H]1Cc1ccc(O)cc1)N1C[C@H](Cc2ccc(O)cc2)N(CCc2ccccc2)C1=S (stereo not given in full)	.	.	91	59	.	65	61
Oc1ccc(C[C@@H](CN2CCCC2CN2C(=S)NC[C@@H]2Cc2ccccc2)N2C[C@H](Cc3ccccc3)N(CC3CCCCC3)C2=S)cc1 (stereo not given in full)	.	/	/	/	.	.	/
Cc1cc(C)c(C(N)=O)c(Nc2cccc3ccccc23)n1	.	.	.	50.4	.	.	.
Oc1ccc(C[C@H]2CNC(=S)N2CC2CCCN2C[C@H](Cc2ccc(O)cc2)N2C[C@H](Cc3ccccc3)N(CC3CCCCC3)C2=S)cc1 (stereo not given in full)	.	.	92	52	.	62	45
CCOC(=O)C(=O)N(C)c1c(CC)nc2c(OCc3cccc(OC)c3)cccn12	.	.	.	.	.	.	/
Cc1ccccc1S(=O)(=O)Cc1ccc(C(=O)N2CCN(c3cccc(C)c3C)CC2)o1	.	.	69.9	68.2	.	.	63.4
COc1ccc([C@]2(C(C)C)ON(c3ccccc3C(F)(F)F)C2=O)cc1	.	.	66.2	58.3	.	.	51.7
SMILES	HIF-2a inh	KKLEB cytotox	Peg3 prom inh	CF NFkB block	TROY NFkB inh	TWEAK Fn14 block	CF NFkB conf
CCC(=O)Nc1c(C#N)c2nc3ccccc3nc2n1-c1ccc(C)cc1	.	.	.	.	.	.	/
C[C@@H]1C[C@H]2[C@@H]3CCC4=CC(=O)C=C[C@]4(C)[C@@]3(Cl)[C@@H](O)C[C@]2(C)[C@@]1(OC(=O)c1ccco1)C(=O)CCl	.	.	67.8	88.9	.	.	.
CC[C@]12c3[nH]c4cc(CCC(=O)N(C)C)ccc4c3CCN1C(=O)[C@@H](CC(=O)NC/C=C(\C)CCC=C(C)C)C[C@@H]2C(=O)N1CCN(C(=O)C2CC2)CC1	.	.	.	.	.	.	/
Cc1ccc(Cl)cc1-c1cc(C(=O)NCc2cc(C(F)(F)F)cc(C(F)(F)F)c2)[nH]n1	.	.	.	59	.	61	63
COc1ccccc1C(=O)NNC(=O)c1ccc(Br)o1	.	.	.	.	.	.	/
COc1ccc(O)cc1CN1CCN(c2ncc(Cc3ccccc3)cn2)CC1	.	/	/	/	/	/	/
O=C(Oc1ccccc1C(=O)Nc1ccccc1)c1ccccc1Br	.	.	.	61.6	.	.	.
O=C1/C(=C/c2cccnc2)SC(=S)N1N1CCOCC1	.	.	.	.	.	.	/
C/C(=N/Nc1ncc(Br)cn1)c1ccc(Br)cc1	.	.	.	.	.	.	/
Cc1ccc(NS(=O)(=O)c2ccc(C)c(NC(=S)NCCN3CCOCC3)c2)c(C)c1	.	.	.	.	.	.	/
CCc1ccccc1NC(=O)C1=CN2CCS(=O)(=O)N=C2C=C1	.	.	.	.	.	.	/
O=C(c1ccccc1)C1OC1C(=O)c1ccccc1 (stereo not given)	.	.	.	56.1	.	69.9	53.9
CC(C)OCCCNC(=O)c1c(N)n(/N=C/c2ccccn2)c2nc3ccccc3nc12	.	.	.	56.4	.	.	.
O=C(O)c1ccc(-n2ncc(Cl)c(Cl)c2=O)cc1	.	.	.	74.3	.	.	.
O=C(NCCc1ccccc1)c1coc(=O)c(Br)c1	.	.	107	69	.	78	76
COC(=O)c1ccc(-c2nc(O)c(C)s2)cc1	.	.	.	.	.	.	/

Source: PubChem (Sanford-Burnham Center for Chemical Genomics)
